# KB-3-1 tox: KB-3-1 parental cell cytotoxicity; KB-3-1 viability, CellTiter-Glo ATP luminescence, 72 h; Potency, µM (series often up to 46.1 µM), actives largely listed as cytotoxic; hit rate 1.4% among 400,000; AID 1347075; further: nearly all actives have a fitted effect of over 60% in size
#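 Cytotoxicity measured as CellTiter-Glo luminescence after 72 h at 37 C. Compound titrations were pinned onto drug-naive KB-3-1 parental adenocarcinoma cells grown in DMEM with 10% FBS, and normalized data fitted to concentration-response curves.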
# KB-V1 MDR tox: kills drug-selected multidrug resistant KB-V1 cells; KB-V1 MDR cells viability, CellTiter-Glo, 72 h; Potency, µM (series often up to 46.1 µM), hits mostly cytotoxic; hit rate 3.4% among 400,000; AID 1347076; further: nearly all actives have a fitted effect of over 60% in size
#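 KB-V1 MDR subline cells in DMEM (phenol-red free, 10% FBS) exposed to compounds in qHTS concentration series for 72 h at 37 degrees C. Viability read by CellTiter-Glo luminescence; concentration-effect curves fitted after normalization and correction.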
# HT1080 IDH1KD tx: toxicity to HT-1080 IDH1 knockdown cells (counter line) | HT-1080 IDH1 knockdown viability, ATP luminescence, 48 h | Potency, µM (highest dose often 46.1 µM), inactives show at the top dose activity, negative = toxicity, hits mostly cytotoxic | hit rate 2% among 360,000 | AID 686971;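 further: 0% = DMSO wells and -100% = cell-free medium wells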
#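 Luminescent ATP read-out (CellTiter-Glo, 10 min at room temperature) after 48 h compound exposure at 37 °C gave viability of IDH1-knockdown HT-1080 cells. Activity was normalised to DMSO and cell-free wells, then fitted as concentration-response curves.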
# HT1080NT lethal: kills 2HG-producing HT-1080-NT fibrosarcoma cells. Potency, µM (titrated, usually from 46.1 µM), inactives show top-dose activity, negative = less viability, most hits filed as cytotoxic. hit rate 1.6% among 360,000. HT-1080-NT fibrosarcoma viability, CellTiter-Glo ATP luminescence, 48 h;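 further: NT is the 2HG producing partner of a matched IDH1 knockdown line; 0% = DMSO-treated cells and -100% = media-only wells without cells; nearly all actives have a fitted effect of over 55% in size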
#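 Toxicity toward the 2HG-producing NT line was scored as %Activity, normalised to DMSO and no-cell wells, from CellTiter-Glo luminescence after 48 hours' treatment.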
# * hit, by the source's call; i = inactive; ? = inconclusive; / = no result shown; ! = a repeat was not active. A selection: hits, their analogues and other compounds. The true share with any hit is near 5.7%. The call rests on the fitted dose curve; in most records, active means well fitted curve in the direction sought with a large enough effect; inconclusive means small, poorly fitted or top-dose-only effect, or another doubt; inactive means no such curve, though single readings can be large; an effect the other way counts as inactive or inconclusive. Unless noted, on the % scale 0 is the no-effect control and ±100 the full control effect; potency means the concentration at half of the fitted maximal effect.
SMILES,KB-3-1 tox,KB-V1 MDR tox,HT1080 IDH1KD tx,HT1080NT lethal
CCOc1ccc(NC(=O)CCc2nc3cccnc3n2Cc2ccc(OC)cc2)cc1,i,i,/,/
COc1ccc(CN2C(=O)c3ccccc3C(/C=N\OCc3ccc(F)cc3)C2=O)cc1 (stereo unspecified),?,16µM*,?,-25%
Cc1nc2ccccc2c(=O)n1/N=C/c1c(O)ccc2oc3c(c12)CCCC3,?,18µM*,-14%,0%
COc1ccc(NC(=O)c2cn(CC(C)C)c(=O)c3cc(OC)c(OC)cc23)cc1Cl,i,i,/,/
COc1ccccc1CNc1ncnc2sccc12,?,5.2µM*,-24%,?
CN1CCN(CC(=O)Nc2nc(-c3ccccc3)cs2)CC1,i,i,-2%,3%
COc1ccc(SC[C@H](C)CN2CC[C@H](C(C)(C)C)CCC2=O)cc1,?,15µM*!,-19%,-22%
COc1ccccc1C(=O)Nc1ccc(S(=O)(=O)N2CCCC2)cc1,i,18µM*,7%,-16%
COc1ccc(OCC(=O)Nc2ccc(OC)c(S(=O)(=O)N3CCCCC3)c2)cc1,21µM*,i,?,-18%
COCCn1c(C)cc(C(=O)CSc2nc3ccccc3c(=O)[nH]2)c1C,i,?,?,-9%
COc1ccc(CC(=O)N2CCc3cc(OC)c(OC)cc3C2COc2ccc(F)cc2)cc1OC (stereo unspecified),i,i,/,/
CCCC(=O)n1nc(-c2cccnc2)nc1NCc1ccccc1,i,i,5%,5%
COc1cc(C=O)cc(OC)c1[N+](=O)[O-],i,i,/,/
CCCCOc1ccc(C(C)NC(=O)c2cccc(Nc3nc4ccccc4n4nnnc34)c2)cc1 (stereo unspecified),i,i,/,/
O=C(c1ccccc1)N1N=C(c2ccc(F)cc2)CC1c1ccc(F)cc1 (stereo unspecified),i,i,19%,-1%
CN(C)CCOC1(Cc2ccc(F)cc2)CCC(C(C)(C)C)CC1 (stereo unspecified),i,16µM*,-11%,-20%
c1cnc2c(c1)ccc1cccnc12,?,?,7.3µM*,7.3µM*
COc1ccc(C2C(C#N)=C(N)Oc3cc(O)ccc32)cc1 (stereo unspecified),i,i,1%,-1%
O=C(CSc1nnc2sc3ccccc3n12)N1CCN(c2ccccc2)CC1,i,8.2µM*,-15%,9%
CC(=O)Nc1ccc2c(c1)n(C)c(=O)n2C,i,i,1%,-8%
C[C@H](CO)N1C[C@H](C)[C@@H](CN(C)Cc2ccccc2)Oc2c(NC(=O)Cc3ccccc3)cccc2C1=O,23µM*,?,?,?
Brc1ccc(-c2nc3ccc(Br)cn3c2Cc2ccccc2)cc1,?,i,?,?
Cc1ccccc1OCC(=O)Nc1ccc2nc(SCc3ccccc3)sc2c1,i,?,/,/
CCc1ccc(NC(=O)C(Cc2ccccc2)NS(=O)(=O)c2ccc3c(c2)c(=O)n(C)c(=O)n3C)cc1 (stereo unspecified),i,i,/,/
COc1ccc(C(=O)Nc2ccccc2-c2nc3ccccc3s2)c(OC)c1,i,i,/,/
SMILES,KB-3-1 tox,KB-V1 MDR tox,HT1080 IDH1KD tx,HT1080NT lethal
COC(=O)c1ccccc1NC1=C/C(=N\S(=O)(=O)c2cccs2)c2ccccc2C1=O,?,18µM*!,6.3µM*,21µM*
O=C(Nc1nc2n(n1)C(c1ccc(Cl)cc1)C=C(c1ccccc1)N2)c1ccco1 (stereo unspecified),i,i,/,/
CCOC(=O)c1cc(OC(=O)c2cc(OC)cc(OC)c2)n(-c2ccccc2)n1,i,i,/,/
CCOc1ccc(CN2CCN(S(=O)(=O)c3ccc(Cl)cc3)CC2)cc1,i,i,/,/
COc1ccc(-c2cn(-c3ccc(C)c(Cl)c3)c(=S)[nH]2)cc1OC,16µM*,i,-16%,-10%
Cc1cccc(NC(=O)c2cc([N+](=O)[O-])ccc2NC2CCCCC2)c1,i,13µM*,-2%,-11%
COc1ccc(OC)c(NC(=O)C2(C)CCN2Cc2cccc(OC)c2F)c1 (stereo unspecified),i,i,-46%,?
CN(C)c1cc[n+](CC(=O)c2ccc(Br)cc2)cc1,i,i,-1%,-13%
Cc1cccc(-n2nnc(-c3nc(-c4cccs4)no3)c2N)c1,i,i,/,/
CCOC(=O)C1(Cc2ccccc2C(F)(F)F)CCN(C2CCN(C(C)C)CC2)CC1,i,?,15µM*,?
O=C(NCCc1nc2ccccc2n1CCOc1ccccc1)C1CCCCC1,i,i,/,/
COc1cccc(N2CCN(Cc3nnnn3C3CCCCC3)CC2)c1,i,23µM*,-17%,-3%
Nc1[nH]c(=S)[nH]c(=O)c1N=O,?,i,/,/
Cc1cccc(C)c1NC(=O)CSc1nnc(Cn2nnc(-c3ccccc3)n2)n1-c1ccccc1,i,8.2µM*,2%,-2%
O=c1cc(O)c2c(=O)n(Cc3ccccc3)c3ccccc3c2o1,i,6.5µM*,-24%,-15%
CC(C)CC(=O)NC(=S)Nc1ccc(S(=O)(=O)NC(C)(C)C)cc1,i,15µM*,-12%,-15%
NC(=O)c1ccc(N2CCN(S(=O)(=O)c3ccccc3)CC2)c([N+](=O)[O-])c1,18µM*,9.2µM*,-24%,-18%
COc1cccc(/C=C/c2cnc3ccccc3n2)c1OC,i,i,/,/
CCOc1ccccc1C1CC(=O)Nc2cc(C)c(C)cc21 (stereo unspecified),?,8.2µM*,15µM*,?
CCS(=O)(=O)NCCc1cc2ccc(C)cc2[nH]c1=O,i,21µM*,2%,-10%
COc1cc2c(cc1OC)C(c1ccc(Cl)cc1)=NCC2,i,i,-11%,8%
COc1cc(C2C(C#N)=C(N)Oc3cc4c(cc32)OCO4)cc(OC)c1OC (stereo unspecified),0.0052µM*,0.23µM*,0.029µM*,0.037µM*
O=C(C1CCN(Cc2ccc(Cl)cc2)CC1)N1CCN(C(c2ccccc2)c2ccccc2)CC1,21µM*,?,?,?
COc1ccc(-c2onc(C)c2-c2ccc(C(=O)OC(C)C)o2)c(O)c1,?,21µM*,3%,5%
O=C(NCc1ccccn1)c1cc(-c2ccncc2)nc2ccccc12,i,i,-3%,5%
SMILES,KB-3-1 tox,KB-V1 MDR tox,HT1080 IDH1KD tx,HT1080NT lethal
CCN(CC)c1cc(C(F)(F)F)nc(-c2ccccn2)n1,i,18µM*,?,?
c1cncc(CNc2nc(-c3cccnc3)nc3ccccc23)c1,i,i,-12%,1%
COc1ccc(C2c3cccn3CCN2S(=O)(=O)c2ccc([N+](=O)[O-])cc2)cc1 (stereo unspecified),i,i,/,/
Clc1ccc(-c2nc3cnccn3c2NC2CCCC2)cc1,?,6.5µM*,-7%,-2%
COc1ccccc1CN1C(=O)[C@@H]2Cc3c([nH]c4ccccc34)C(C)(C)N2C1=O,?,21µM*,/,/
COC(=O)c1sc2cccc(F)c2c1S(=O)(=O)N1CCN(c2ccccc2OC)CC1,i,i,/,/
O=c1c2ccccc2nc(/C=C/c2cc(Br)ccc2O)n1CCCO,21µM*,?,?,?

# High-throughput results: PubChem BioAssay, National Center for Advancing Translational Sciences (NCATS)
